Data: PubChem BioAssay (EPA / NIEHS)
Inconclusive results are not listed. More than one record can exist for a structure, and the calls need not agree. Calls of active or inactive are those of the source. Rule for the calls, unless noted: active = hit-call score of the fitted dose curve at least 0.9, where 1 is the maximum; inconclusive = response in the unintended direction; inactive = score below 0.9.

Experiments:
[1] = ATG_TGFb_CIS: Attagene CIS-FACTORIAL HepG2 Assay for human Transforming Growth Factor (TGF) (AID 2282967; active = hit-call score of the fitted dose curve at least 0.9, where 1 is the maximum; inactive = score below 0.9); conditions: HepG2 Attagene CIS TGFb reporter, mRNA transcription; actives raise or lower the signal
Procedure, shortened: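 HepG2 cells transiently transfected with cis-promoter-driven multiplexed reporter units; 24 h compound exposure. Reporter mRNA measured by RT-PCR, 6-FAM labeling, HpaI digestion and capillary electrophoresis; bidirectional fit versus DMSO baseline.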

[2] = ATG_VDRE_CIS: Attagene CIS-FACTORIAL HepG2 Assay for human Vitamin D Receptor Element (VDRE) (AID 2282968; active = hit-call score of the fitted dose curve at least 0.9, where 1 is the maximum; inactive = score below 0.9); conditions: HepG2 VDRE cis-reporter transcription, actives raise or lower the signal
Procedure, shortened: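 Transient MRTU transfection of HepG2, 24 h compound exposure. Readout: reporter transcripts via RT-PCR and capillary electrophoresis, fluorescence. Bidirectional fit vs DMSO.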

[3] = target: Estrogen receptor (Homo sapiens) (UniProt P03372); assay: ATG_ERa_TRANS: Attagene TRANS-FACTORIAL HepG2 Assay for human Estrogen Receptor alpha (ERa) (AID 2282970); conditions: HepG2 Attagene TRANS ERa GAL4 reporter, mRNA
Procedure, shortened: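 Signal derives from fluorescence of labelled reporter PCR fragments separated by capillary electrophoresis. HepG2 cells transiently carrying multiple GAL4-UAS reporter units were treated 24 hours, and induction above DMSO baseline was fitted as activity.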

[4] = target: X-box-binding protein 1 (Homo sapiens) (UniProt P17861); assay: ATG_Xbp1_CIS: Attagene CIS-FACTORIAL HepG2 Assay for human X-box Binding Protein 1 (XBP1) (AID 2282972; active = hit-call score of the fitted dose curve at least 0.9, where 1 is the maximum; inactive = score below 0.9); conditions: HepG2 XBP1 cis-element reporter, Attagene multiplex; actives raise or lower the signal
X-box-binding protein 1 (Homo sapiens), sequence (P17861 whole entry, looked up): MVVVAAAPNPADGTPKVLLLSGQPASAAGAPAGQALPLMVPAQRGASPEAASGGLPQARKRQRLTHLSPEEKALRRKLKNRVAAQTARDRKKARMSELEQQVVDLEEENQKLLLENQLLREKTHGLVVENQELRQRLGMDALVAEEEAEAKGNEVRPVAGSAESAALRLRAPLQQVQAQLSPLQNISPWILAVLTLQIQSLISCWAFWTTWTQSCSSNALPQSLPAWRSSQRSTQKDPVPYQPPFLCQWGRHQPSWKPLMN
Procedure, shortened: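 Human hepatoma HepG2, cis-element reporter system, 24 h treatment; mRNA quantified by RT-PCR/CE fluorescence; fit relative to DMSO.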

[5] = ATG_M_19_TRANS: Attagene TRANS-FACTORIAL HepG2 Assay for M19 Transcription Factor (Internal Marker) (AID 2282974); conditions: HepG2 Attagene TRANS-FACTORIAL M19 internal marker reporter
Procedure, shortened: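 Measured here: internal-marker reporter transcript from HepG2 cells transfected with MRTUs, harvested at 24 h. cDNA PCR products were 6-FAM labelled by primer extension, cut with HpaI for 2 h at 37 C, and resolved by CE.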

[6] = ATG_GAL4_TRANS: Attagene TRANS-FACTORIAL HepG2 Assay for GAL4 (Internal Marker) (AID 2282976); conditions: HepG2 Attagene TRANS GAL4 internal marker reporter
Procedure, shortened: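 Liver HepG2 line bearing multiplexed GAL4-UAS reporter constructs; 24 h chemical treatment. Transcripts were quantified as fluorescent fragments on capillary electrophoresis after RT-PCR and HpaI cut, with activity fitted upward from DMSO.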

[7] = target: Glucocorticoid receptor (Homo sapiens) (UniProt P04150); assay: ATG_GR_TRANS: Attagene TRANS-FACTORIAL HepG2 Assay for human Glucocorticoid Receptor (GR) (AID 2282978); conditions: HepG2 Attagene TRANS GR reporter, mRNA transcription;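 note: activators score as hits since higher reporter transcript over DMSO is fitted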
Glucocorticoid receptor (Homo sapiens), sequence (P04150 whole entry, looked up, the tested form may be a part): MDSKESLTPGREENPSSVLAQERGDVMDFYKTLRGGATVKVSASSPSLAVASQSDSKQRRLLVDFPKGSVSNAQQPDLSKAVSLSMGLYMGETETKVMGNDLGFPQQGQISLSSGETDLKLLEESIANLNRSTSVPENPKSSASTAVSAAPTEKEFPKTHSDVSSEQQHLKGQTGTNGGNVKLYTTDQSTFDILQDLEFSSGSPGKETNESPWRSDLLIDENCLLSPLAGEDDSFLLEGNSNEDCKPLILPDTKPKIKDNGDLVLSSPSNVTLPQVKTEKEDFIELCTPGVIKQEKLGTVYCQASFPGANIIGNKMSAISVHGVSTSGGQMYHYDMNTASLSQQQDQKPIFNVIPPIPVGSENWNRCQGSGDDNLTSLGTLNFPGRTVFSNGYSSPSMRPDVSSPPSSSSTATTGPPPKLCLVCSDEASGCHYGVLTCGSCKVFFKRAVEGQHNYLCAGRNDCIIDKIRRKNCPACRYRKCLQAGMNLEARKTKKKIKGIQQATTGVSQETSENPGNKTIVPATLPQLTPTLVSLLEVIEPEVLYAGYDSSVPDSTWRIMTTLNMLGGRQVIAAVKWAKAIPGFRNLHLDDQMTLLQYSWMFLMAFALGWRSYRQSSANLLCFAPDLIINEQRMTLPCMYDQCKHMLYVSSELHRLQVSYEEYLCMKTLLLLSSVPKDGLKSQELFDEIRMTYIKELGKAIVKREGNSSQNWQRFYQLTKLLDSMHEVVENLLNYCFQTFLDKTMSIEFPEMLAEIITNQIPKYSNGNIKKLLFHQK
Procedure, shortened: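 Measurement of GAL4-UAS-driven reporter mRNA in human HepG2 liver cells 24 h post-dosing, using RT-PCR with fluorescent labelling and capillary electrophoresis; the transfected constructs report exogenous NR-GAL4 chimera activity, fitted upward against DMSO.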

[8] = target: Oxysterols receptor LXR-alpha (Homo sapiens) (UniProt Q13133); assay: ATG_LXRa_TRANS: Attagene TRANS-FACTORIAL HepG2 Assay for human Liver X Receptor alpha (LXRa) (AID 2282980); conditions: HepG2 Attagene TRANS reporter, LXRa transactivation
Oxysterols receptor LXR-alpha (Homo sapiens), sequence (Q13133 whole entry, looked up, the tested form may be a part): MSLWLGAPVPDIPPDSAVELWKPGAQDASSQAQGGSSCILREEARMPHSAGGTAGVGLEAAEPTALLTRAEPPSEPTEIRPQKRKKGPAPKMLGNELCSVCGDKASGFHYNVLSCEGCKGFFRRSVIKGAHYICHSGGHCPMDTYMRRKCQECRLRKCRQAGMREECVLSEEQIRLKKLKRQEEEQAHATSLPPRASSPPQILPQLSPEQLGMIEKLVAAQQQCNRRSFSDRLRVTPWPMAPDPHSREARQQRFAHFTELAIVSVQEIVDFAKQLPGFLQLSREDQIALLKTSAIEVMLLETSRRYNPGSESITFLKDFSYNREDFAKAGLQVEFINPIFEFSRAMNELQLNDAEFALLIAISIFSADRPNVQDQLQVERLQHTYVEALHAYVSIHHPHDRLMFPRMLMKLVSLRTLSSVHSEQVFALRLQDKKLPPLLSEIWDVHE
Procedure, shortened: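 In this multiplexed TRANS system, compounds act on HepG2 cells carrying GAL4-UAS reporter units and a receptor-GAL4 fusion for 24 h. Induced reporter RNA is amplified, fluorescently labelled and sized by capillary electrophoresis, with DMSO as baseline.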

[9] = target: Oxysterols receptor LXR-beta (Homo sapiens) (UniProt P55055); assay: ATG_LXRb_TRANS: Attagene TRANS-FACTORIAL HepG2 Assay for human Liver X Receptor beta (LXRb) (AID 2282981); conditions: HepG2 Attagene TRANS GAL4-LXRb reporter, mRNA
Oxysterols receptor LXR-beta (Homo sapiens), sequence (P55055 whole entry, looked up, the tested form may be a part): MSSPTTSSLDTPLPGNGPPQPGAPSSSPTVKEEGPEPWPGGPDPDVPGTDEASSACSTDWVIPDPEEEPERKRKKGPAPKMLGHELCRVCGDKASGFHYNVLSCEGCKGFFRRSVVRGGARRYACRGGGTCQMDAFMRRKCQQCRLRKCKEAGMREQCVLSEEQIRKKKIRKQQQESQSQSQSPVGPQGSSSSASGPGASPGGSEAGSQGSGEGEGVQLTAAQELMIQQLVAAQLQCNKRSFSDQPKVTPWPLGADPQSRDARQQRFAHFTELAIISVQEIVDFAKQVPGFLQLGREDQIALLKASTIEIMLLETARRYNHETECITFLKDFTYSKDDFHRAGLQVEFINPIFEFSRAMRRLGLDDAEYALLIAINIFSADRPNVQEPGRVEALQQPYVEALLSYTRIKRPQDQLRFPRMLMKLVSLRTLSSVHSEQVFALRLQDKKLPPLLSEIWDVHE
Procedure, shortened: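 Readout: fluorescent reporter mRNA fragments resolved by capillary electrophoresis after RT-PCR. System: transiently transfected human HepG2, exogenous LXRb-Gal4 chimera driving GAL4-UAS reporter, 24 h dosing. Activity fitted upward against DMSO baseline.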

[10] = target: Hepatocyte nuclear factor 4-alpha (Homo sapiens) (UniProt P41235); assay: ATG_HNF4a_TRANS: Attagene TRANS-FACTORIAL HepG2 Assay for human Hepatocyte Nuclear Factor 4 alpha (HNF4a) (AID 2282982); conditions: HepG2 HNF4a transactivation reporter, mRNA readout
Hepatocyte nuclear factor 4-alpha (Homo sapiens), sequence (P41235 whole entry, looked up): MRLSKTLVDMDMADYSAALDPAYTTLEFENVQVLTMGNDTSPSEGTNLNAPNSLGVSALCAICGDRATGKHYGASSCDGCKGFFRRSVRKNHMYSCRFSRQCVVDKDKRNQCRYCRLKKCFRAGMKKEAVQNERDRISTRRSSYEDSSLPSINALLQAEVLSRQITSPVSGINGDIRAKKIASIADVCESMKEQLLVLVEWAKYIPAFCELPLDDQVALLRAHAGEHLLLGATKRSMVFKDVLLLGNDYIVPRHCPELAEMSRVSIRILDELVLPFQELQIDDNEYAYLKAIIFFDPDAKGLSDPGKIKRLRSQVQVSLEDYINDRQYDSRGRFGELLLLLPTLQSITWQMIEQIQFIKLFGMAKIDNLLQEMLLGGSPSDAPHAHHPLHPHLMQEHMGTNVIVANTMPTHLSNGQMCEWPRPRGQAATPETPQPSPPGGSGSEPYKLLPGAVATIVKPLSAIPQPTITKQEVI
Procedure, shortened: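 Transient MRTU transfection of HepG2, 24 h dosing. Readout: reporter mRNA via RT-PCR + capillary electrophoresis, fluorescence; activity fit upward relative to DMSO control.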

[11] = ATG_M_06_TRANS: Attagene TRANS-FACTORIAL HepG2 Assay for M06 Transcription Factor (Internal Marker) (AID 2282983); conditions: HepG2 Attagene TRANS M06 internal marker reporter
Procedure, shortened: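 Multi-reporter-transfected HepG2, 24 h treatment; reporter transcripts quantified via RT-PCR, primer-extension labelling and CE. DMSO-normalized gain-of-signal fit.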

[12] = target: Nuclear receptor subfamily 4 group A member 2 (Homo sapiens) (UniProt P43354); assay: ATG_NURR1_TRANS: Attagene TRANS-FACTORIAL HepG2 Assay for human Nuclear Receptor Related Protein 1 (NURR1) (AID 2282985); conditions: HepG2 Attagene TRANS reporter, mRNA readout
Nuclear receptor subfamily 4 group A member 2 (Homo sapiens), sequence (P43354 whole entry, looked up, the tested form may be a part): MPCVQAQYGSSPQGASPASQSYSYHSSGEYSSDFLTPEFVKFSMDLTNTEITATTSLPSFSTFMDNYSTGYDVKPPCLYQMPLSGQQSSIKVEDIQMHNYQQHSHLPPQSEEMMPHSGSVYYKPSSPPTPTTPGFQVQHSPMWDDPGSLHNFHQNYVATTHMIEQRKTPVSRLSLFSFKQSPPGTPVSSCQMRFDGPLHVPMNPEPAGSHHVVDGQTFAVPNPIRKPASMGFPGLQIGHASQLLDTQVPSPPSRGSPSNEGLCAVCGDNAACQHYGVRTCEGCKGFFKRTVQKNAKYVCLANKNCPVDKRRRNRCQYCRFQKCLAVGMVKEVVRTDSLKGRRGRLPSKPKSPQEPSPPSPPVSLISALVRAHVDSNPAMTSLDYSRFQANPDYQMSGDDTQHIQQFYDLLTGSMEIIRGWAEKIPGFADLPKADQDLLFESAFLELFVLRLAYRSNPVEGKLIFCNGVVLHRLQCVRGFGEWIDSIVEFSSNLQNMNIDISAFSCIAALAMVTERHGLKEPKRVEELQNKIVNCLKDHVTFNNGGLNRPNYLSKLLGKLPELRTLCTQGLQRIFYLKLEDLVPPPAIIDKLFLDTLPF
Procedure, shortened: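 Read-out: reporter mRNA induction by RT-PCR plus capillary electrophoresis with fluorescence detection, after 24 h dosing of transfected HepG2 cells. Exogenous NR-Gal4 chimera activity drives GAL4-UAS reporter; activity fitted upward versus DMSO.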

[13] = target: Transcriptional activator Myb (Homo sapiens) (UniProt P10242); assay: ATG_Myb_CIS: Attagene CIS-FACTORIAL HepG2 Assay for human Myeloblastosis (Myb) Proto-Oncogene Transcription Factor (AID 2282986; active = hit-call score of the fitted dose curve at least 0.9, where 1 is the maximum; inactive = score below 0.9); conditions: HepG2 Attagene CIS-FACTORIAL Myb reporter transcription; actives raise or lower the signal
Transcriptional activator Myb (Homo sapiens), sequence (P10242 whole entry, looked up): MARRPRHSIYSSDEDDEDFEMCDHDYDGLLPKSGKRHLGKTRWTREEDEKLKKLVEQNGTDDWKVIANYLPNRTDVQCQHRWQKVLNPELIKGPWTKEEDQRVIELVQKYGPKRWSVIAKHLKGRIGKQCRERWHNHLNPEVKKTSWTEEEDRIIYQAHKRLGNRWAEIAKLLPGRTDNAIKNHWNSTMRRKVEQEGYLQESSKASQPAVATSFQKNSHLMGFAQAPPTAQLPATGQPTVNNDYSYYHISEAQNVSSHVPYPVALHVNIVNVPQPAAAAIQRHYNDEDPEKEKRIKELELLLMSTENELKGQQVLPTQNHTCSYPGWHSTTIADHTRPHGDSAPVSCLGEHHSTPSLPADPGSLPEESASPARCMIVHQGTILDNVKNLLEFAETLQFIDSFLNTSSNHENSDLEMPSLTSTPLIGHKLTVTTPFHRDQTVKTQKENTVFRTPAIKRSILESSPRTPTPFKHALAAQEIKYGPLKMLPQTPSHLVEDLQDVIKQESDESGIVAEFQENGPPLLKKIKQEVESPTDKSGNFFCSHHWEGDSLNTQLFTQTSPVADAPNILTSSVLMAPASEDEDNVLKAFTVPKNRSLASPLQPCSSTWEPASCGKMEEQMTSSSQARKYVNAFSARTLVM
Procedure, shortened: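 Fluorescence signals from capillary electrophoresis of RT-PCR-amplified reporter cDNA give the read-out. Cells: HepG2 transfected with multiple cis-regulated reporter units. Exposure lasts 24 hours; DMSO defines baseline for gain or loss of signal.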

[14] = target: Nuclear respiratory factor 1 (Homo sapiens) (UniProt Q16656); assay: ATG_NRF1_CIS: Attagene CIS-FACTORIAL HepG2 Assay for human Nuclear Respiratory Factor 1 (NRF1) Orphan Gene (AID 2282987; active = hit-call score of the fitted dose curve at least 0.9, where 1 is the maximum; inactive = score below 0.9); conditions: HepG2 NRF1 cis-element reporter, Attagene multiplex; actives raise or lower the signal
Nuclear respiratory factor 1 (Homo sapiens), sequence (Q16656 whole entry, looked up): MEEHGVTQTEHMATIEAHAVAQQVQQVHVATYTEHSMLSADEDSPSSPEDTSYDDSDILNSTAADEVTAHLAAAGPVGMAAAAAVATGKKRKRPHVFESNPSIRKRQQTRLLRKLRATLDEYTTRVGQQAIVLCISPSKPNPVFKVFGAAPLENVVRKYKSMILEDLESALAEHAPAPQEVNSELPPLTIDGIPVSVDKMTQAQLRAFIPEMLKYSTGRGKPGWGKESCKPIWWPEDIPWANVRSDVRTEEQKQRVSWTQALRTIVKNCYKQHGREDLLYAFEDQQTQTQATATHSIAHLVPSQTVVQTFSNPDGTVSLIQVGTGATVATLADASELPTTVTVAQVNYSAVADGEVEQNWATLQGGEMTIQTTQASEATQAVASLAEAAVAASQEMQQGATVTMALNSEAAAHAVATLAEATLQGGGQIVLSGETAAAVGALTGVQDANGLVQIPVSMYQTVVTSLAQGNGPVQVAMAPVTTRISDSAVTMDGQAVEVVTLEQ
Procedure, shortened: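 Transcriptional reporter readout, one component of a 52-endpoint multiplexed HepG2 panel. Exposure 24 h; mRNA detected via RT-PCR and fluorescent capillary electrophoresis; fitting in both directions against DMSO.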

[15] = ATG_Hpa5_TRANS: Attagene TRANS-FACTORIAL HepG2 Assay for human GAL4-Hpa5 Hepatocyte Transcription Factor Basal Promoter (AID 2282975); conditions: HepG2 Attagene GAL4-Hpa5 transcription reporter;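 note: hits are increases in reporter mRNA over DMSO baseline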
Procedure, shortened: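 Gain-of-signal versus DMSO is fitted for reporter mRNA quantified by RT-PCR and capillary electrophoresis after 24 h exposure. This endpoint is an internal background marker in transiently transfected HepG2 cells carrying GAL4-UAS reporter units.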

[16] = target: Nuclear receptor subfamily 1 group I member 3 (Homo sapiens) (UniProt Q14994); assay: ATG_CAR_TRANS: Attagene TRANS-FACTORIAL HepG2 Assay for human Constitutive Androstane Receptor (CAR) (AID 2282969); conditions: HepG2 Attagene TRANS-FACTORIAL CAR reporter;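 note: activators raise reporter mRNA above DMSO so AC50 marks induction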
Nuclear receptor subfamily 1 group I member 3 (Homo sapiens), sequence (Q14994 whole entry, looked up, the tested form may be a part): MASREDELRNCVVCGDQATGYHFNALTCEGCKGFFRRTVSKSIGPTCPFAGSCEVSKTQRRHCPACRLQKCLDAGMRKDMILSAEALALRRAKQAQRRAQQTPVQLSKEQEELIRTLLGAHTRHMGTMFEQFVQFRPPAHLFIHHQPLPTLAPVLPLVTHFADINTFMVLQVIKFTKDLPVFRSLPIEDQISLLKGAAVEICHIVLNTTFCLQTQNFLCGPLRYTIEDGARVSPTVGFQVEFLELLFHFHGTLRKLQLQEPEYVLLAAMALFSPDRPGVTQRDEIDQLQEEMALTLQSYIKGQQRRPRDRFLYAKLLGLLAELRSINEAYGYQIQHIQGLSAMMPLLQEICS
Procedure, shortened: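 Transiently transfected HepG2, multiplex TRANS reporters (CAR-Gal4 chimera driving GAL4-UAS reporter). 24 h dosing. Readout: reporter transcript by RT-PCR + capillary electrophoresis, fluorescence intensity; positive direction vs DMSO.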

[17] = target: Estrogen-related receptor gamma (Homo sapiens) (UniProt P62508); assay: ATG_ERRg_TRANS: Attagene TRANS-FACTORIAL HepG2 Assay for human Estrogen-Related Receptor gamma (ERRg) (AID 2282977); conditions: HepG2 Attagene TRANS reporter, ERRg transactivation;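 note: hits increase reporter signal over DMSO so potencies reflect activators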
Estrogen-related receptor gamma (Homo sapiens), sequence (P62508 whole entry, looked up, the tested form may be a part): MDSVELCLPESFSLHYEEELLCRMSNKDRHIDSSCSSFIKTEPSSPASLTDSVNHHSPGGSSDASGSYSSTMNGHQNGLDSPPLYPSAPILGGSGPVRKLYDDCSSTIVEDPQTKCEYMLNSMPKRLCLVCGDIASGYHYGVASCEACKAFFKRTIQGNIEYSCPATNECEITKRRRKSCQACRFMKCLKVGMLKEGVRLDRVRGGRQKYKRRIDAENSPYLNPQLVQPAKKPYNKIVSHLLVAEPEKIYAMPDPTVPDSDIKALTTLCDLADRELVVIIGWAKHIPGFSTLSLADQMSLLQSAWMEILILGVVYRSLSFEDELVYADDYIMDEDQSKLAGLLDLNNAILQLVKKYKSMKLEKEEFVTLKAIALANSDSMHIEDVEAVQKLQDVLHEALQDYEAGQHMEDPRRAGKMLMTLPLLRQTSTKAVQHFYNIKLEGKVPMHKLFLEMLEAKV
Procedure, shortened: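 Exogenous NR-Gal4 chimera activity was assessed in HepG2 cells bearing transfected GAL4-UAS reporters. After 24 h dosing, total RNA underwent RT-PCR, fluorescent primer extension and HpaI digestion before capillary electrophoresis, with gain of signal scored against DMSO.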

[18] = target: Bile acid receptor (Homo sapiens) (UniProt Q96RI1); assay: ATG_FXR_TRANS: Attagene TRANS-FACTORIAL HepG2 Assay for Farnesoid X Receptor (FXR) (AID 2282979); conditions: HepG2 Attagene TRANS FXR-GAL4 reporter transcription;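 note: hits raise reporter mRNA above DMSO so AC50 marks FXR activation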
Procedure, shortened: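 After 24 h chemical treatment of transfected HepG2 cells, GAL4-UAS reporter transcripts driven by an exogenous FXR-GAL4 fusion were measured by RT-PCR and capillary electrophoresis. Increases over DMSO were fitted.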

Measured: AC50

c1ccc2[nH]c(-c3cscn3)nc2c1
active: [8] 27.2 µM
not listed: [15] | [16] | [17] | [18]
inactive: all other assays above

CCCCCOC(=O)COc1cc(N2C(=O)C3=C(CCCC3)C2=O)c(F)cc1Cl
not listed: [6] | [9] | [11] | [16] | [17] | [18]
inactive: all other assays above

CSC(=O)c1cccc2nnsc12
not listed: [3] | [8] | [10] | [15] | [16] | [17] | [18]
inactive: all other assays above

COc1nc(C)nc(NC(=O)NS(=O)(=O)c2ccccc2OCCCl)n1
inactive: [1] | [2] | [16] | [4] | [5] | [6] | [17] | [7] | [18] | [9] | [10] | [11] | [12] | [13] | [14]
active: [8] 17.1 µM | [9] 25.6 µM

CN(C)C(=O)Nc1ccc(Cl)c(Cl)c1
not listed: [2] | [6] | [18]
inactive: all other assays above

CCOC(=O)C(C)Oc1ccc(Oc2cnc3cc(Cl)ccc3n2)cc1 (stereo not drawn)
not listed: [3] | [6] | [10] | [11] | [15] | [17] | [18]
inactive: all other assays above

C=CCOC(Cn1ccnc1)c1ccc(Cl)cc1Cl (stereo not drawn)
active: [2] 3.43 µM
not listed: [3] | [8] | [15] | [17] | [18]
inactive: all other assays above
